Measured values: the OligoGym collection

The sequences below were run against MAN1C1 (assay: pooled miR-30 sensor sort-seq; sequence = guide strand). Conditions: shRNA.
Note: reference of the scale not given here.

Row | Sequence | sensor-assay potency score (higher = more potent)
1 | TATGACTCGTGACACGTCTTGG | -0.605
2 | TTTGTGTGTGTGCAAACACTGG | -1.13
3 | TTAGCCTCCATATCTGTCTTGC | -0.298
4 | TTATTCGGAACACCTCTTCTCC | -0.384
5 | TTGTGTGTGTGCAAACACTGGG | 0.0469
6 | TAACGCTTATAGCTCTGCCAAG | -1.49
7 | TAGAAAGAAGCTCTGCTGCTTG | 0.252
8 | TTCGATCTTCCTGAGGACCTTG | 0.041
9 | TTGAACATAGGGTCAGTGTTGG | -0.0716
10 | TTCGGAACACCTCTTCTCCTGT | -0.298
11 | AATTGTGACAAAACTAAACTGT | 0.356

What follows are sequences tested against MANEAL in the same assay as above. Conditions: shRNA.

Row | Sequence | sensor-assay potency score (higher = more potent)
12 | TTTGATGAAGTGCTCCGCCCAG | -0.378
13 | TAGCTGGCCGAGATCTTGGGGT | -1.02
14 | ATGCTGGTGTCTATGTAGCCAG | -1.86
15 | TAGTACTTGCCATTGACCCTGT | -0.0343
16 | ATGAACATGAGGTTGTTGGCAT | 0.179
17 | ATAGTACTTGCCATTGACCCTG | -0.405
18 | TACCACGAGTAGTAGAAGGCGT | -0.339
19 | TTGATGAAGTGCTCCGCCCAGC | -0.595
20 | TTGTGGTTGTTCCAGGGCCGAA | -1.8
21 | TAGAAGGCGTGCAGGTCCGAGT | -1.05
22 | AAGTTCTTCACAGCTTTCCAGT | -0.845
23 | TTCTCTTTGATGAAGTGCTCCG | -0.00624

The sequences below were run against MAP4K4 in the same assay as above. Conditions: shRNA.

Row | Sequence | sensor-assay potency score (higher = more potent)
24 | TTGCCTTTTATATTCTTCCTGC | -0.0293
25 | TTTGTTGAAATCGTCTTCGGTT | 0.0416
26 | TTGTATTTACGAATCTCCGGGG | -0.365
27 | TTATAGACTTGTCCATAGGTGC | -0.62
28 | TACATCATCATGGACAATCATG | -1.13
29 | TTCTTGTTCTCTCCTTCGCTGT | -0.84
30 | TTGACCACTGAGCCTTTCCGGG | -1.11
31 | TAGATCACTTTCAACCTCTGGC | 0.492
32 | TAGACTTGTCCATAGGTGCCAT | -0.0714
33 | TTCTCTTTCAACTCTCCTCTTT | -0.401
34 | TTTGATGCTACACTGGATCATA | -0.597
35 | TAGAACTACATCCTTGGTGATC | -1.1

The sequences below were run against MAPK4 in the same assay as above. Conditions: shRNA.

Row | Sequence | sensor-assay potency score (higher = more potent)
36 | TTGCTGATTAGATTTAAGGTGC | -0.432
37 | TGAACTTGAACAGCTCACCCTG | -0.313
38 | TCTCCTAACACATTTGCTCTAT | -0.331
39 | TACCACTTTGTTACCAACCCTT | -0.102
40 | TTAAAGAAAAAACAAAACCCAA | -1.11
